Measured values taken from PubChem BioAssay AID504401 (The Scripps Research Institute Molecular Screening Center, 2011).
Unmarked numbers belong to inactive results. The rule behind the calls is not given here.

Tested on: Phorbol Ester
Experiment: CYP450 and receptor off-target profile – biochemical, Ricerca HitProfilingScreen, selectivity assay for GPR7 antagonist project, late-stage follow-up (AID 504401)
Details: Ricerca radioligand binding and CYP450 panel, at 10 µM, active compounds read high

Work on COc1ccc(Oc2c(Cl)cnn(-c3cc(C)cc(C)c3)c2=O)cc1 yielded an inhibition of -15%.
